{"source": "PubChem BioAssay (NCATS)", "note": "Where “and” joins values, the source holds several entries; their conditions need not be identical. Equal values may be shown once. Inconclusive results are not listed. Entries that show only a call come without a potency. A number with no mark means an inactive call. Calls of active or inactive are those of the source. The call rests on the fitted dose curve; in most records, active means well fitted inhibition curve with a large enough effect; inconclusive means small, poorly fitted or top-dose-only effect; inactive means no such curve, though single readings can be large or run the other way.", "data": [{"test": "Primary qHTS for inhibitors of nuclear receptor binding SET domain protein 2 (NSD2) in an RCH-ACV wild type WT cells (2C) (AID 1645877); further: nearly all actives have a fitted effect of over 70% in size", "details": "RCH-ACV NSD2 WT (2C) viability, CellTiter-Glo, 72 h; series mostly up to 44.9 µM", "from_the_text": "Assay Provider: Jonathan D. Licht, MD\nUniversity of Florida College of Medicine, Gainesville, FL\nMutations in epigenetic regulators are common in relapsed pediatric acute lymphoblastic leukemia (ALL). Here, we uncovered the mechanism underlying the relapse of ALL driven by an activating mutation of the NSD2 histone methyltransferase (p.E1099K). […] Correction of this mutation restored glucocorticoid sensitivity. The transcriptional response to glucocorticoids was blocked in NSD2 mutant cells due to depressed glucocorticoid receptor (GR) levels and the failure of glucocorticoids to autoactivate GR expression. […] Pre-treatment of NSD2 p.E1099K cell lines and PDX samples with PRC2 inhibitors reversed glucocorticoid resistance in vitro and in vivo.\nHigh-throughput drug screening of isogenic RCH-ACV cell lines was performed at the National Center for Advancing Translational Science (NCATS), National Institutes of Health as previously described (1). Briefly, isogenic RCH-ACV NSD2 p.E1099K mutant (9B) and WT cells (2C) were plated at 500 cells/well in a 1536-well plate with a 72-hour incubation with compounds prior to addition of CellTiter-Glo to assess cell viability. NCATS libraries screened include: NPC, MIPE 5.0, Kinase and NPACT. To determine compound activity in the qHTS assay, the concentration-response data for each sample was plotted and modeled by a four-parameter logistic fit yielding IC50 and efficacy (maximal response) values. The area under the curve (AUC) of the dose-response curve ensures both efficacy (magnitude of cell killing) and potency (concentration that elicits cell killing) are accounted for in the analysis of activity.\n1. Tobie D Lee, Olivia W Lee, Kyle R Brimacombe, Lu Chen, Rajarshi Guha, Sabrina Lusvarghi, Bethilehem G Tebase, Carleen Klumpp-Thomas, Robert W Robey, Suresh V Ambudkar, Min Shen, Michael M Gottesman, Matthew D Hall. A High-Throughput Screen of a Library of Therapeutics Identifies Cytotoxic Substrates of P-glycoprotein. Mol Pharmacol. 2019, Nov;96(5):629-640.", "values": [{"smiles": "C[C@@H]1O[C@@H](O[C@H]2[C@H](O[C@H]3[C@H](O[C@H]4CC[C@@]5(C=O)C(CC[C@]6(C)C5CC=C5C7CC(C)(C)C[C@@H](O)[C@]7(C)CC[C@]56C)C4(C)C)O[C@H](C(=O)O)[C@@H](O)[C@@H]3O)OC[C@@H](O)[C@@H]2O)[C@H](O)[C@H](O)[C@H]1O", "note": "(stereo not given in full)", "activity change, negative = cell killing": "-3.05% [at 9.23 µM]"}, {"smiles": "C=C[C@H]1[C@H](O[C@@H]2O[C@H](CO)[C@@H](O)[C@H](O)[C@H]2O)OC=C2C(=O)OCC[C@]21O", "Potency": "inactive"}, {"smiles": "OC[C@H]1O[C@@H](Oc2cc(O)cc(-c3cc4ccc(O)cc4o3)c2)[C@H](O)[C@@H](O)[C@@H]1O", "Potency": "inactive"}, {"smiles": "CC(C)C1=CCC(C)(O)C(OC2OC(CO)C(O)C(O)C2O)C1", "note": "(stereo not given)", "Potency": "inactive"}, {"smiles": "CC1=C2C(=O)O[C@@H](c3ccoc3)[C@]2(C)CCC1", "Potency": "inactive"}, {"smiles": "CCN[C@@H]1C[C@H](N)[C@@H](O[C@H]2OC(CN)=CC[C@H]2N)[C@H](O)[C@H]1O[C@H]1OC[C@](C)(O)[C@H](NC)[C@H]1O", "Potency": "inactive"}, {"smiles": "CC(/C=C/[C@]1(O)[C@@]2(C)CO[C@@]1(C)C[C@@H](O)C2)=C\\C(=O)O[C@@H]1O[C@H](CO)[C@@H](O)[C@H](O)[C@H]1O", "Potency": "inactive"}, {"smiles": "CN(C)C/C=C/C(=O)Nc1ccc(C(=O)Nc2cccc(Nc3ncc(Cl)c(-c4c[nH]c5ccccc45)n3)c2)cc1", "Potency": "18.3 nM (active) and 46.8 nM (active)"}, {"smiles": "CC1CCC23COC(=O)C2=CC(O)CC3C1(C)CCC1=CC(=O)OC1O", "note": "(stereo not given)", "Potency": "inactive"}, {"smiles": "COC1=CC(=O)C[C@@H](C)[C@]12Oc1cc(OC)cc(OC)c1C2=O", "Potency": "inactive"}, {"smiles": "CC(=C/C(=O)O)/C=C/[C@]1(O)[C@@]2(C)CO[C@]1(C)C[C@H](O[C@@H]1O[C@H](CO)[C@@H](O)[C@H](O)[C@H]1O)C2", "Potency": "inactive"}, {"smiles": "CC(C)(O)C1=CCC23COC(C2)C(O)(C(=O)O)CCC13", "note": "(stereo not given)", "Potency": "inactive"}, {"smiles": "C[C@H]1CN(C[C@H](Cc2ccccc2)C(=O)NCC(=O)O)CC[C@@]1(C)c1cccc(O)c1", "Potency": "inactive"}, {"smiles": "CC(C)(C)NCc1cc(Nc2ccnc3cc(Cl)ccc23)c2c(c1O)CCCC2", "activity change, negative = cell killing": "-13.7% [at 0.588 µM]"}, {"smiles": "CC1(C)O[C@@H]2C[C@H]3[C@@H]4CCC5=CC(=O)C=C[C@]5(C)[C@H]4[C@@H](O)C[C@]3(C)[C@]2(C(=O)CO)O1", "Potency": "46.8 nM (active)"}, {"smiles": "O=C(/C=C/c1ccc(O)c(O)c1)OCc1ccccc1O[C@@H]1O[C@H](CO)[C@@H](O)[C@H](O)[C@H]1O", "Potency": "inactive"}, {"smiles": "CC(C)=CCc1ccc(Oc2c(O)cc(C)cc2CO)c(C(=O)O)c1O", "Potency": "inactive"}, {"smiles": "COc1cc(/C=C/C(=O)OC2CC(C)=C(C(=O)O)/C2=C/CO[C@@H]2O[C@H](CO)[C@@H](O)[C@H](O)[C@H]2O)ccc1O", "note": "(stereo not given in full)", "Potency": "inactive"}, {"smiles": "CCC(=O)N[C@@H]1Cc2ccccc2[C@H](c2ccccc2)C1", "Potency": "inactive"}, {"smiles": "COc1ccc2c(c1)O[C@H](O[C@@H]1O[C@H](CO)[C@@H](O)[C@H](O)[C@H]1O)C(=O)N2", "Potency": "inactive"}, {"smiles": "CCOC(=O)c1ccc(N(C)c2csc(-c3ccccc3)n2)cc1", "Potency": "inactive"}, {"smiles": "CNC(=O)O[C@H]1COc2ccc(N3CCN(C4COC4)CC3)cc2[C@@H]1NC(=O)c1ccc(F)cc1", "Potency": "inactive"}, {"smiles": "C[C@@H]1O[C@@H](O[C@H]2[C@H](O[C@H]3[C@H](O[C@H]4CC[C@@]5(C)C(CC[C@]6(C)C5CC=C5[C@@H]7CC(C)(C(=O)O)C[C@@H](O)[C@]7(C)CC[C@]56C)[C@@]4(C)CO)O[C@H](C(=O)O)[C@@H](O)[C@@H]3O)O[C@H](CO)[C@H](O)[C@@H]2O)[C@H](O)[C@H](O)[C@H]1O", "note": "(stereo not given in full)", "activity change, negative = cell killing": "-5.72% [at 9.23 µM]"}, {"smiles": "CCC1CC2C(C)=CC3CCCCC3C2(C)C2(OC(=O)C(C)(O)OC2=O)O1", "note": "(stereo not given)", "Potency": "inactive"}, {"smiles": "O=C(O[C@H]1[C@@H]2C=CO[C@@H](O[C@@H]3O[C@H](CO)[C@@H](O)[C@H](O)[C@H]3O)[C@@H]2[C@@]2(CO)O[C@@H]12)c1ccc(O)c(O)c1", "Potency": "inactive"}, {"smiles": "CC1CCC(=O)CC(O)C(O)CC(=O)O1", "note": "(stereo not given)", "Potency": "inactive"}, {"smiles": "CC(=O)c1c(C)cc(O[C@@H]2O[C@H](CO)[C@@H](O)[C@H](O)[C@H]2O)cc1O", "Potency": "inactive"}, {"smiles": "CCCC(N[C@@H](C)C(=O)N1[C@H](C(=O)O)C[C@@H]2CCCC[C@@H]21)C(=O)OCC", "note": "(stereo not given in full)", "Potency": "inactive"}, {"smiles": "O=C1Nc2ccc(O)cc2O[C@H]1O[C@@H]1O[C@H](CO)[C@@H](O)[C@H](O)[C@H]1O", "Potency": "inactive"}, {"smiles": "C=C1CCC(OC(C)=O)C2(C)CC3(O)OC(=O)C(C)=C3CC12", "note": "(stereo not given)", "Potency": "inactive"}, {"smiles": "CCOC(=O)N1CCC(NCCNC(=O)c2ccccc2C)CC1", "Potency": "inactive"}, {"smiles": "C=CC(C)(O)CO[C@@H]1O[C@H](CO)[C@@H](O)[C@H](O)[C@H]1O", "note": "(stereo not given in full)", "Potency": "inactive"}, {"smiles": "O=C(c1ccccn1)c1cnn2c(-c3ccncc3)ccnc12", "Potency": "inactive"}, {"smiles": "COc1cc(CC(COC2OC(CO)C(O)C(O)C2O)c2cc(/C=C/CO)cc(OC)c2O)ccc1O", "note": "(stereo not given)", "Potency": "inactive"}, {"smiles": "C=C/C=C/[C@@H]1OC[C@H](/C=C/C=C/C)[C@H]1O", "Potency": "inactive"}, {"smiles": "CN1C(=O)c2ccccc2-n2c(nc3ccccc3c2=O)/C1=C/c1ccccc1", "Potency": "inactive"}, {"smiles": "CC1=CC(=O)C[C@H]2[C@@H]1CC[C@@H](C)[C@]21CO[C@H](c2ccoc2)C1=O", "Potency": "inactive"}, {"smiles": "CC1(CCC(=O)O)C(=O)C=CC23CC4CC(OC4(C)C2O)C13", "note": "(stereo not given)", "Potency": "inactive"}, {"smiles": "OC[C@H]1O[C@@H](n2cnc3c2NC=NC[C@H]3O)C[C@@H]1O", "Potency": "inactive"}, {"smiles": "O=C(OCc1cccc(O)c1O[C@@H]1O[C@H](CO)[C@@H](O)[C@H](O)[C@H]1O)C1(O)C(=O)C2C=CC1C1C=CC(=O)C(O)(C(=O)OCc3cccc(O)c3O[C@@H]3O[C@H](CO)[C@@H](O)[C@H](O)[C@H]3O)C21", "note": "(stereo not given in full)", "activity change, negative = cell killing": "-22.5% [at 9.23 µM]"}]}]}
